Measured values published in PubChem BioAssay (NCATS).
Inconclusive results are not listed. A number with no mark means an inactive call. Calls follow the shape of the dose curve; as a rule, active = well fitted inhibition curve with a large enough effect in the repeat runs; inconclusive = weak or mixed curves; inactive = no such curve, though single readings can be large or run the other way.

Target: Cytochrome P450 3A4 (Homo sapiens) (UniProt P08684)
Test: Cytochrome P450 family 3 subfamily A member 4 (CYP3A4) small molecule antagonists: luciferase qHTS assay (AID 1645841); also: nearly all actives have a fitted effect of over 45% in size
Details: P450-Glo CYP3A4 enzyme assay, luciferin luminescence; series mostly up to 57.4 µM; activity change, negative = inhibition: at the top concentration
Description: National Center for Advancing Translational Sciences [NCATS]
Cytochrome P450 (CYP) enzymes are membrane-bound hemeproteins that play a key role in metabolism of drugs and xenobiotics. Assaying the effect of chemicals on CYP isozymes is useful to minimize the adverse drug reactions and toxicities in drug development process. Chemical compounds were tested for their effect on CYP enzyme activities by using P450-Glo (TM) screening systems (Promega Corporation, Madison, WI). These systems provide a luminescent method containing proluciferin substrates and are converted to luciferin products by CYP isozymes. The luciferin products formed are detected with a luciferin detection reagent, and the amount of light produced is proportional to CYP activity. P450-Glo (TM) CYP3A4 screening system (Catalog. No. V9910) was used to detect the compounds that interfere in CYP3A4 activity. The positive control compound used for CYP3A4 assay is ketoconazole (Sigma-Aldrich, St. Louis, MO).
Two ul of enzyme-substrate mix was dispensed into medium binding white/solid 1536-well plates (Greiner Bio-One North America Inc., Monroe, NC) using a Flying Reagent Dispenser (FRD, Aurora Discovery, San Diego, CA). Test compounds dissolved in DMSO and positive control (ketoconazole) were transferred to the assay plates at 23 nl using a Pintool station (Wako, San Diego, CA). The assay plates were incubated at room temperature for 10 min. Then 2 ul of NADPH regeneration solution was added to each well of the assay plates using an FRD and incubated at room temperature for 1 h. The reaction was stopped by adding 4 ul of detection reagent using an FRD and after 20 min incubation at room temperature, the luminescence signal was measured using a ViewLux plate reader (Perkin Elmer, Shelton, CT). Data were expressed as relative luminescence units.

Sequence of Cytochrome P450 3A4 (Homo sapiens) (P08684 whole entry, looked up): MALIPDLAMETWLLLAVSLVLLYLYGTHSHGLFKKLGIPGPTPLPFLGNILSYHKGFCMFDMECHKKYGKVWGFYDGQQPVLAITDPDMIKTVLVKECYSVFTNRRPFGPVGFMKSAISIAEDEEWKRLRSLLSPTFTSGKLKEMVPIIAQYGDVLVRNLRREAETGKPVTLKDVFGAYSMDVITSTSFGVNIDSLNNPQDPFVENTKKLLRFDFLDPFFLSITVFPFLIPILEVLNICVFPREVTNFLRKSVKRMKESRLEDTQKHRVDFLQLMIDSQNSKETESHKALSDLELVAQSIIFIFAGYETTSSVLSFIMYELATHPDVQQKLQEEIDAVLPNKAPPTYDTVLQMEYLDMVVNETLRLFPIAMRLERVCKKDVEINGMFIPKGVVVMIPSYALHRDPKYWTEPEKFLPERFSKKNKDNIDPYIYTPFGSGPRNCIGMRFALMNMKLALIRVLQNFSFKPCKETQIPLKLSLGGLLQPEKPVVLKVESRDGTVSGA

| Compound | activity change, negative = inhibition [%] |
| --- | --- |
| NCc1ccc(S(N)(=O)=O)cc1 | 2.83 |
| Cc1c(C(=O)NCCO)[n+](=O)c2ccccc2n1[O-] | 28.3 |
| CCN(CC)S(=O)(=O)c1ccc(C(=O)O)cc1 | 7.36 |
| CCN(CC)CC1CCCCN1CC(=O)N1c2ccccc2C(=O)Nc2cccnc21 (centres undefined) | -28.5 |
| C/C=C/C(=O)N(CC)c1ccccc1C | 38.1 |
| CCCCCCCCCCCCCCCCN | 32.5 |
| CC(=O)N(CC(O)CN(C(C)=O)c1c(I)c(C(=O)NCC(O)CO)c(I)c(C(=O)NCC(O)CO)c1I)c1c(I)c(C(=O)NCC(O)CO)c(I)c(C(=O)NCC(O)CO)c1I (centres undefined) | 31.3 |
| OCc1ccc(Cl)cc1Cl | 31.4 |
| CC(=O)NS(=O)(=O)c1ccc(N)cc1 | 0 |
| O=C(O)c1cc(=O)c2ccccc2o1 | 32 |
| O=C(CN1CCNCC1)NC1CCCCC1 | 9.95 |
| CC1(c2ccccc2)OC(C(=O)O)=CC1=O (centres undefined) | 41.8 |
| NC(N)=NS(=O)(=O)c1ccc(N)cc1 | 25.4 |
| C[C@@H](N)C(=O)O | 24.8 |
